According to PubChem BioAssay (NCATS):
Values joined by “and” are separate entries in the source; they are usually repeats but may differ in a detail not shown here. Identical values can stand only once. Results filed as inconclusive are left out. Entries that show only a call come without a potency. The source holds several records for some structures; these can differ, active in one and inactive in another. Active and inactive are the calls of the source. Unless noted, calls come from the whole dose curve; as a rule, active = well fitted curve in the direction sought with a large enough effect; inconclusive = small, poorly fitted or top-dose-only effect, or another doubt; inactive = no such curve, though single readings can be large; an effect the other way counts as inactive or inconclusive.

What was measured:
[1] = biological target: Protein phosphatase 1D (Homo sapiens) (UniProt O15297); test: RapidFire Mass Spectrometry qHTS Assay for Modulators of WT P53-Induced Phosphatase 1 (WIP1) (AID 1347424);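 note: amount of dephosphorylated VEPPL-S-QETFS peptide product formed by WIP1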; note: potency is the fitted concentration of half-maximal effect
Sequence of Protein phosphatase 1D (Homo sapiens) (O15297 whole entry, looked up): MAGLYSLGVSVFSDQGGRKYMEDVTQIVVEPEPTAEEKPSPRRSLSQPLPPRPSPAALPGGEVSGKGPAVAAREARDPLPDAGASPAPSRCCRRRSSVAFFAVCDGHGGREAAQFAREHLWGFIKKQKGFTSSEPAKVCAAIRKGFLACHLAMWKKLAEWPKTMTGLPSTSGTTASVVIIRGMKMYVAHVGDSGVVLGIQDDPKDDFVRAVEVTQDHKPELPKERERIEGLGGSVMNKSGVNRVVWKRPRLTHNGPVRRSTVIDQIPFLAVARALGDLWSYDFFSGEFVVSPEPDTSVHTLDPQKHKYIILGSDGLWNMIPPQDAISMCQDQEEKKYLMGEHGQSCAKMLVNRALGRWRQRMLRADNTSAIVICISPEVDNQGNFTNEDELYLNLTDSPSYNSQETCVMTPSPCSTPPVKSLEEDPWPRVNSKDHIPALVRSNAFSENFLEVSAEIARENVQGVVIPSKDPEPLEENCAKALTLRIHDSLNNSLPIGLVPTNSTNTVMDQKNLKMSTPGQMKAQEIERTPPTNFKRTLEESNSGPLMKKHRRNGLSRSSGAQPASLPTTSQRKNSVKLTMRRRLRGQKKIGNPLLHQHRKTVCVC
How it was run: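 WIP1 (10 nM final) was preincubated 1 h at room temperature with compounds in Tris-HCl pH 7.5, 30 mM MgCl2, TCEP, EGTA, BSA; 2 uM VEPPL-pS-QETFS phosphopeptide was added for 5 min, quenched with formic acid, and dephosphorylated product quantified by RapidFire MS.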

[2] = biological target: Protein phosphatase 1D (Homo sapiens) (UniProt O15297); test: Rhodamine-PBP qHTS Assay for Modulators of WT P53-Induced Phosphatase 1 (WIP1) (AID 1347425)
How it was run: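 WIP1 (5 nM final) was preincubated with compound for 1 hour at room temperature. It then dephosphorylated 10 uM VEPPL-pS-QETFS peptide in Tris-HCl pH 7.5 with 30 mM MgCl2. Released Pi was detected by 10 uM Rh-PBP fluorescence (ex 525/em 598 nm) read at 1-min intervals for 11 min, as delta f1 - f0.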

[3] = biological target: Calcium and integrin-binding protein 1 (Homo sapiens) (UniProt Q99828); test: Primary qHTS for Identification of Calcium Integrin Binding Protein 1 (CIB1) Competitor (AID 1508620);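 note: GST tagged CIB1 binding a fluorescein labelled alphaIIb integrin peptide tracer; top concentration of the series differs between compounds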
Sequence of Calcium and integrin-binding protein 1 (Homo sapiens) (Q99828 whole entry, looked up): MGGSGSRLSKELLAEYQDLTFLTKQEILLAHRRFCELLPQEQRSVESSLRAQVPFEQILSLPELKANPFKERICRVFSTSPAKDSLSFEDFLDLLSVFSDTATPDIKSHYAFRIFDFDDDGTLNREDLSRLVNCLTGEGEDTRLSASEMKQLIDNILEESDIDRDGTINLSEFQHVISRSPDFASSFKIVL
How it was run: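 Fluorescence polarization competition: CIB1-GST (1 uM final) preincubated with compound 15 min at room temperature, then FITC-labeled alphaIIb peptide (100 nM final) added for another 15 min. Polarization read at Ex 480/Em 540.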

[4] = Primary qHTS for small molecule stabilizers of the endoplasmic reticulum resident proteome: Secreted ER Calcium Modulated Protein (SERCaMP) assay (AID 1508630)
How it was run: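 GLuc-SERCaMP-expressing SH-SY5Y cells, pretreated 16 h with compound, are challenged with thapsigargin to empty ER calcium stores; after 4 h, coelenterazine is added directly to the medium and luminescence is imaged.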

[5] = A High-Content qHTS Against Drug Library for the Identification of Small Molecules that Inhibit DYT1 Early Onset Primary Dystonia-Associated Cell Pathology (AID 1645839; calls by dose curve; note: series mostly up to about 46 µM)
How it was run: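 Readout: %pathology, the punctate EGFP-TorsinA distribution from imaging, as the primary channel and cell count as the toxicity counterscreen. HEK293 Flp-In cells expressing delE TorsinA were induced with tetracycline and treated with compound for 48 h.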

[6] = biological target: Cytochrome P450 2D6 (Homo sapiens) (UniProt P10635); test: Cytochrome P450 family 2 subfamily D member 6 (CYP2D6) small molecule antagonists: luciferase biochemical (cell-free) qHTS assay (AID 1645840; active = well fitted curve in the direction sought with a large enough effect in the repeat runs; an effect the other way counts as inactive or inconclusive; note: nearly all actives have a fitted effect of over 55% in size; note: potency is the fitted concentration of half-maximal effect)
Sequence of Cytochrome P450 2D6 (Homo sapiens) (P10635 whole entry, looked up): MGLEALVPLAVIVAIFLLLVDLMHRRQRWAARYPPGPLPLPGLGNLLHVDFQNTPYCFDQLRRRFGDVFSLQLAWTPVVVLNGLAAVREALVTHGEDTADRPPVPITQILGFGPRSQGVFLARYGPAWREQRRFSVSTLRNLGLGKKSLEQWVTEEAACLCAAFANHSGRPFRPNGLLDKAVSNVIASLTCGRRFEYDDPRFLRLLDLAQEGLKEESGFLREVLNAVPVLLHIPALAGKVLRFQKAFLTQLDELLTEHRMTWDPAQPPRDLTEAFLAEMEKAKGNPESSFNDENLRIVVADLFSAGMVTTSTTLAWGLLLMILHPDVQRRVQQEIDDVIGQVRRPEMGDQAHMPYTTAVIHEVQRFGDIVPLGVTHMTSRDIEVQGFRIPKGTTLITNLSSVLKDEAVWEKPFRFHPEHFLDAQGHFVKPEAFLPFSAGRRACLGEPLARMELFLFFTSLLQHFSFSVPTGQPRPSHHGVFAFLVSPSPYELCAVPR
How it was run: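 P450-Glo luminescent screen: recombinant CYP2D6 enzyme–proluciferin substrate mix preincubated with compound 10 min at room temperature, then NADPH regeneration added for 1 h at room temperature. Detection reagent added for 20 min; luciferin light read as relative luminescence units.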

[7] = biological target: Cytochrome P450 2C9 (Homo sapiens) (UniProt P11712); test: Cytochrome P450 family 2 subfamily C member 9 (CYP2C9) small molecule antagonists: luciferase biochemical (cell-free) qHTS assay (AID 1645842; active = well fitted curve in the direction sought with a large enough effect in the repeat runs; an effect the other way counts as inactive or inconclusive; note: nearly all actives have a fitted effect of over 55% in size; note: potency is the fitted concentration of half-maximal effect)
Sequence of Cytochrome P450 2C9 (Homo sapiens) (P11712 whole entry, looked up): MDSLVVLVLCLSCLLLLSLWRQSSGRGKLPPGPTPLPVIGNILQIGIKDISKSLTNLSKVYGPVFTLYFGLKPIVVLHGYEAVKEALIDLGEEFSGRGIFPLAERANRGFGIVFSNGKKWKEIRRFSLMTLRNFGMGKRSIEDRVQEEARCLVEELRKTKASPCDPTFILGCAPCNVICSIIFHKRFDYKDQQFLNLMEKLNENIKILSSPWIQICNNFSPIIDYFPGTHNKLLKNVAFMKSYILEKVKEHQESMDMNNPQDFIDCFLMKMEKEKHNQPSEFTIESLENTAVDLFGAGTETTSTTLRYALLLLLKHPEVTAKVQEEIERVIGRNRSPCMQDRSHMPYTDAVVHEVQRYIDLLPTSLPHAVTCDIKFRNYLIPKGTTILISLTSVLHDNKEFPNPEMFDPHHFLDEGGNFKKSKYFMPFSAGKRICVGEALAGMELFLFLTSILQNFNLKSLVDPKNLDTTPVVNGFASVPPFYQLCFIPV
How it was run: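 Luminescence, after 20 min with luciferin detection reagent, reflected CYP2C9 turnover during a 1 h NADPH-driven reaction at 37C. Enzyme-substrate mix contained 0.4% bovine serum albumin and was preincubated with compound 10 min at room temperature.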

[8] = Primary qHTS for inhibitors of nuclear receptor binding SET domain protein 2 (NSD2) in an isogenic RCH-ACV NSD2 p.E1099K mutant (9B) (AID 1645876); note: nearly all actives have a fitted effect of over 70% in size; note: potency is the fitted concentration of half-maximal effect
[9] = Primary qHTS for inhibitors of nuclear receptor binding SET domain protein 2 (NSD2) in an RCH-ACV wild type WT cells (2C) (AID 1645877); note: nearly all actives have a fitted effect of over 70% in size; note: potency is the fitted concentration of half-maximal effect
[10] = biological target: Cytochrome P450 3A4 (Homo sapiens) (UniProt P08684); test: Cytochrome P450 family 3 subfamily A member 4 (CYP3A4) small molecule antagonists: luciferase qHTS assay (AID 1645841; active = well fitted curve in the direction sought with a large enough effect in the repeat runs; an effect the other way counts as inactive or inconclusive; note: nearly all actives have a fitted effect of over 45% in size)
Sequence of Cytochrome P450 3A4 (Homo sapiens) (P08684 whole entry, looked up): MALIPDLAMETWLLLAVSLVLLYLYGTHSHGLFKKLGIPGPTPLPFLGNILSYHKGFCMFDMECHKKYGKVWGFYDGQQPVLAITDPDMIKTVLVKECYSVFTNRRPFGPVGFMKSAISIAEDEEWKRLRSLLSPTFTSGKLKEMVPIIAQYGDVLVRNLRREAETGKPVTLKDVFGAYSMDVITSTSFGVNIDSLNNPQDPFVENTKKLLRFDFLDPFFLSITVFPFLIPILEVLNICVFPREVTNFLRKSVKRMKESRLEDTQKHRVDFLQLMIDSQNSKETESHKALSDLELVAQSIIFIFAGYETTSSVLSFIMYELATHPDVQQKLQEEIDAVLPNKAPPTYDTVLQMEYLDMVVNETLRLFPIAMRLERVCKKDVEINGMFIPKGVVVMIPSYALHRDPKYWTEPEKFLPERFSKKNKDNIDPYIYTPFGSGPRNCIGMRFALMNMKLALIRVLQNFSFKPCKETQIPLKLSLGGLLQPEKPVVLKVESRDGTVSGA
How it was run: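 P450-Glo CYP3A4 enzyme with proluciferin substrate was preincubated with DMSO-dissolved compounds for 10 min at room temperature. NADPH regeneration solution started a 1 h reaction. Detection reagent stopped it, and luminescence was read after 20 min.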

[11] = Primary qHTS for inhibitors of La Crosse Virus (LACV) - induced cell death in SH-SY5Y cells (AID 1508616);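 note: top concentration of the series differs between compounds; higher means more rescue of cells from virus-induced death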
How it was run: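 SH-SY5Y cells (6000/well) plated 24 h, then given compounds by pin transfer and LACV at 0.01 MOI for 6 days at 37C. Viability measured by ATPLite luminescence, normalized to infected DMSO and uninfected DMSO.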

SMILES | Potency [1] | outcome [2] | Potency [3] | Potency [4] | Potency [5] | Potency [6] | Potency [7] | Potency [8] | Potency [9] | outcome [10] | Potency [11]
COc1c(C)c2c(c(O)c1C/C=C(\C)CCC(=O)O)C(=O)OC2 | inactive | inactive | inactive | inactive | inactive | inactive | inactive | 66.8 nM (active) and 833 nM (active) | 53.1 nM (active) and 590 nM (active) | – | –
CN=C(NC#N)Nc1ccc(C2=NNC(=O)CC2C)cc1 (stereo unspecified) | inactive | inactive | inactive | inactive | inactive | inactive | inactive | inactive | inactive | – | –
Cc1cc(N)c2cc(NC(=O)Nc3ccc4nc(C)cc(N)c4c3)ccc2n1 | inactive | inactive | inactive | inactive | – | 8.71 µM (active) | inactive | – | – | – | –
Oc1c(I)cc(I)c2cccnc12 | inactive | inactive | inactive | inactive | – | inactive | inactive | 2.99 µM (active) | 2.11 µM (active) | – | –
Cc1nc2n(c(=O)c1CCN1CCC(c3noc4cc(F)ccc34)CC1)CCC[C@H]2O | inactive | inactive | inactive | inactive | – | 12 µM (active) | inactive | inactive | inactive | – | –
CC1=C(C(=O)O)N2C(=O)[C@@H](NC(=O)[C@H](N)c3ccc(O)cc3)[C@H]2SC1 | inactive | inactive | inactive | inactive | inactive | inactive | – | inactive | inactive | – | –
CNC(=O)CN(CCN(CCN(CC(=O)[O-])CC(=O)NC)CC(=O)[O-])CC(=O)[O-].O.[Gd+3] | inactive | inactive | inactive | – | inactive | inactive | inactive | inactive | inactive | inactive | –
O=C1c2ccccc2C(=O)C1c1ccccc1 | inactive | inactive | inactive | inactive | inactive | inactive | inactive | inactive | inactive | – | –
CC(=O)OCC(=O)[C@@]1(O)CC[C@H]2[C@@H]3CCC4=CC(=O)C=C[C@]4(C)[C@H]3[C@@H](O)C[C@@]21C | inactive | inactive | inactive | inactive | inactive | – | inactive | – | 18.8 nM (active) and 183 nM (active) | – | –
O=C1OC(c2ccc(O)cc2)(c2ccc(O)cc2)c2ccccc21 | inactive | – | inactive | – | – | – | – | – | – | – | inactive
COc1ccc(OC)c(C(O)CNC(=O)CN)c1 (stereo unspecified) | inactive | inactive | inactive | – | – | inactive | – | inactive | inactive | – | –
CCOC(=O)c1cccc(N)c1 | inactive | inactive | inactive | – | inactive | inactive | inactive | inactive | inactive | – | –
CCCCC(=O)O[C@]1(C(=O)CO)CC[C@H]2[C@@H]3CCC4=CC(=O)CC[C@]4(C)[C@H]3[C@@H](O)C[C@@]21C | inactive | inactive | inactive | inactive | inactive | inactive | – | – | 0.106 µM (active) | – | –
NC[C@H]1O[C@H](O[C@H]2[C@H](O)[C@@H](O[C@H]3O[C@H](CO)[C@@H](O)[C@H](N)[C@H]3O)[C@H](N)C[C@@H]2N)[C@H](N)[C@@H](O)[C@@H]1O | inactive | inactive | inactive | – | – | inactive | inactive | inactive | inactive | – | –
O=c1c(-c2ccccc2)c1-c1ccccc1 | inactive | inactive | inactive | inactive | – | inactive | – | – | – | – | –
CC(C)(C)NC(=O)[C@@H]1CN(Cc2cccnc2)CCN1C[C@@H](O)C[C@@H](Cc1ccccc1)C(=O)N[C@H]1c2ccccc2C[C@H]1O | inactive | inactive | inactive | inactive | inactive | – | inactive | inactive | inactive | – | –
CO/N=C1\CN(c2nc3c(cc2F)c(=O)c(C(=O)O)cn3C2CC2)CC1CN (stereo unspecified) | inactive | – | inactive | inactive | inactive | inactive | inactive | – | – | – | inactive
OCc1ccccc1O | inactive | – | inactive | – | inactive | inactive | inactive | inactive | inactive | – | inactive
CC/C(=C(/CC)c1ccc(O)cc1)c1ccc(O)cc1 | 15.8 µM (active) | – | inactive | inactive | – | – | – | inactive | 10.6 µM (active) and inactive | – | inactive
C[C@H](O)C(=O)Nc1c(I)c(C(=O)NC(CO)CO)c(I)c(C(=O)NC(CO)CO)c1I | inactive | – | inactive | – | inactive | inactive | inactive | inactive | inactive | – | inactive
C[C@@H]1C[C@H]2[C@@H]3CCC4=CC(=O)C=C[C@]4(C)[C@@]3(F)[C@@H](O)C[C@]2(C)[C@H]1C(=O)CO | inactive | – | inactive | inactive | inactive | inactive | 11 µM (active) | – | – | – | inactive
COc1cc(N)c(Cl)cc1C(=O)NC1CCN(CCCOc2ccc(F)cc2)CC1OC (stereo unspecified) | inactive | – | inactive | – | – | – | inactive | 15 µM (active) | 21.1 µM (active) | – | inactive
CCCCCCCCCCCCCCCCOP(=O)([O-])OCC[N+](C)(C)C | inactive | – | inactive | inactive | – | – | inactive | 10.6 µM (active) | 11.9 µM (active) | – | inactive
